Reference: PMC8384837, “Expanding the binding specificity for RNA recognition by a PUF domain”

molecular target: PUM1 PUF domain R5-DRT (Homo sapiens, UniProt Q14671 828-1176, C1007D;Q1011T); test: yeast three-hybrid, YBZ-1, SC-Leu-His + 0.5 mM 3-AT, 4 days; conditions: tags: N-Gal4 AD-HA kept; label: inside an RPR1-promoter hybrid RNA with tandem MS2 sites; ssRNA
In short: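 Each repeat of the Pumilio-1 PUF domain was randomized at its three base-contacting residues, and these libraries were co-expressed from a centromeric plasmid with matching RNA elements in strain YBZ-1. After four days on SC-Leu (input) or SC-Leu-His + 0.5 mM 3-AT (selection), the repeat regions were PCR-amplified and Illumina-sequenced. The interaction score compares variant frequency between input and selection as a log change, computed in log2 with a pseudocount of 1 for absent variants.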

Row | Sequence | binding signal
1 | GGCUAGAACUAGUGGAUCCCCCGGCGCCCGGCGGCUCGAGCCCGGGUAAGUGUCAAUAGUCUGCAUGCCGCCGGGCGCCAUGCCUGCAGGUCGACUCUAGAAAACAUG | 1.84 log2 enrichment (interaction score)
2 | GGCUAGAACUAGUGGAUCCCCCGGCGCCCGGCGGCUCGAGCCCGGGUAAGUGUGAAUAGUCUGCAUGCCGCCGGGCGCCAUGCCUGCAGGUCGACUCUAGAAAACAUG | 2.11 log2 enrichment (interaction score)
3 | GGCUAGAACUAGUGGAUCCCCCGGCGCCCGGCGGCUCGAGCCCGGGUAAGUGUAAAUAGUCUGCAUGCCGCCGGGCGCCAUGCCUGCAGGUCGACUCUAGAAAACAUG | 2.42 log2 enrichment (interaction score)
